Test results as given in the supplement of paper PMC11417369.
± gives the standard deviation of the averaged measurements. Over roughly 25,000 sequences, “ln(normalized median fluorescence intensity)” has its median near 7.9; the highest 2% begin near 11. For the sample, the highest values were picked, then their nearest neighbours and some sequences at random.

Test system: PfAP2-I AP2 domain 3 (GST-tagged)
Assay: gcPBM binding intensity (ln(normalized median fluorescence intensity)); higher = stronger DNA binding
In short: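 Binding intensity is the highest Masliner-normalised natural-log median intensity over replicate spots in either probe orientation. To obtain it, GST-tagged P. falciparum DNA-binding domains made in E. coli were incubated for 1 h on an Agilent 4 × 180k array of primer-extended double-stranded 36-bp intergenic genomic probes plus negative controls. Detection used Alexa488 anti-GST antibody with scanning at 488 nm.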

Row | Sequence | gcPBM binding intensity (ln)
1 | AAAAATACAATTTTCTTGCACTTTGTTGCATTGTAA | 9.79 ± 0.32
2 | ACTATATATATAAGTGCATGTTCATTATACCTAAAG [TGCATGCA_site696] | 8.93 ± 0.57
3 | TATAAATAGATATATACACACTTGTGCAGAATATTA [CACACA_site7112] | 9.37 ± 0.099
4 | ATAATAAAAATAAGAGAATAAAAATGCAATTTAATG [CACACA_negctrl_site878] | 7.95 ± 0.47
5 | ATAAAAAAATTAAATACATGCACATATACACATACA [TGCATGCA_site129] | 8.17 ± 0.38
6 | GGTCTTCTTAATATACTGCACTGTATACGTATATAA | 11 ± 0.61
7 | TTATTTTTGTTCATAGTGCATAGAATTTATACATAT | 9.91 ± 0.33
8 | ATATGTATTTATATATGTTTGATTTTTTTTTTTTTT [TGCATGCA_negctrl_site506] | 7.71 ± 0.26
9 | TTATTAAATATAAATATGTATCTTTTATGTTATATT [CACACA_negctrl_site306] | 7.29 ± 0.44
10 | AATACAATAAAATAGTGTACATATATATTATGTATA [XGTACX_site8258] | 7.63 ± 0.27
11 | TACATATTGATATATACACACAAAAAAATAAATTCT [CACACA_site6198] | 7.61 ± 0.54
12 | AATATATAATATATATGTACTTATATATAAAAGATA [XGTACX_site7635] | 7.8 ± 0.21
13 | TGAATTTAGATATATACACACAAAAGTATATACAAT [CACACA_site2804] | 7.53 ± 0.54
14 | GCACACATATAATAATGTACATATATATATTTAAAA [XGTACX_site4561] | 7.96 ± 0.44
15 | TATGGATAAATAAATACACACATAAATTTAAATATA [CACACA_site1282] | 7.57 ± 0.61
16 | ACCCATTGCTCACGTGCACACATAGAAAAATAATTC [CACACA_site4389] | 10.7 ± 0.16
17 | TAAATATAAAAATGCACACACACAAAAAAAAAAAAA [CACACA_site895] | 8.88 ± 0.085
18 | TAGGTCCTCATTTTATGTACATAAAGAAATATGATT [XGTACX_site4138] | 7.86 ± 0.36
19 | TTGTTAATAAAAATATTGGAAAGTTTATAAAATTTT [CACACA_negctrl_site1487] | 7.53 ± 0.52
20 | ATATATCAAGGGAGTGAATGTTATGCATATGAATAT [TGCATGCA_negctrl_site573] | 7.82 ± 0.83
21 | ATATATATATAGTGCACACATATAAAATATATATAA [CACACA_site2745] | 11.29 ± 0.078

Row | Sequence | gcPBM binding intensity (ln)
22 | ATTTATAATATTCAAGTGCATATATATTTTTTACTT | 9.57 ± 0.14
23 | AAAGCACCCATGCACACACACAAAGGAAAAGAAAAA [CACACA_site6249] | 8.32 ± 0.38
24 | AAGTTTAAAATCTTTGCACACATATAAATAAATATA [CACACA_site2554] | 8.94 ± 0.12
25 | ATATATCATAAATAAATGAAAATATTTTCTATGTGT [CACACA_negctrl_site689] | 7.77 ± 0.62
26 | TTTTTTCAATTTTTTTTAAATAAACCACAAAAAAAA [CACACA_negctrl_site1701] | 7.74 ± 0.49
27 | TATGTATAAATATATGCACACATATATATATTTATA [CACACA_site9150] | 8.85 ± 0.26
28 | TATATTATATATATGTGTACATATAAATGTAACAAA [XGTACX_site5025] | 7.67 ± 0.34
29 | ATTTTATTTTATTAAGTGCAAAAAAAAAAAAAGAAA | 10.2 ± 0.32
30 | ATATATATATATATAGTGCACATTTATATAATTATT | 11.43 ± 0.092
31 | TATTTCAAACTGTTCTCACACACGAAATTAGAAATG [CACACA_site611] | 7.57 ± 0.66
32 | AATTTAATATAATGCACACATAAAAAAAAAAAAAAA [CACACA_site123] | 11.2 ± 0.78
33 | GCTTCTTAATATCATACACACATAGATATATTTATA [CACACA_site5676] | 8.11 ± 0.58
34 | ATATATTGCACTTTTTGTACATAATGAAAAATTTTT [XGTACX_site8223] | 11.5 ± 1
35 | TTTTTTTTATGTATCACACATAATTTTTTATTATGA [CACACA_site5534] | 7.63 ± 0.68
36 | AAAGATGGAGTGATATGTACTGATATATTATTATAT [XGTACX_site6500] | 7.62 ± 0.67
37 | AAAAAAAAACACGCATGTACATAAAAATAATCATAC [XGTACX_site1086] | 7.96 ± 0.57
38 | CAATATTATTATATTTGTACACATGCGTATTTTTTA [XGTACX_site4154] | 7.74 ± 0.47
39 | TGTTTTATTTTTTTTGTGCACATACCTTTAGCATCA [GTGCAC_site9812] | 10.64 ± 0.064
40 | TTTATCAAAATAAATGCACACAAATTGCACATATCT [CACACA_site8281] | 10.31 ± 0.035
41 | TTTATTTTAACTTGTTCACACATTTGAATAAATAAA [CACACA_site5064] | 7.71 ± 0.33
42 | ATATAAGAATAAATAGTGCAAAATAAATGATTATTT | 10.7 ± 0.33

Row | Sequence | gcPBM binding intensity (ln)
43 | TGTGCCCAAAATTATGCACACACCTAAAATTAATTT [CACACA_site2914] | 10.3 ± 0.4
44 | TTGTATGCTTCCCGACTACATTATGCCATAAATGTA [TGCATGCA_negctrl_site136] | 7.92 ± 0.49
45 | TTGCATTAATTTATGTGTACATATAAATTTTTATTT [XGTACX_site3060] | 8.21 ± 0.15
46 | ATAAAATATCAATACCGTACACAAGCAGGTAAAATA [XGTACX_site3719] | 7.82 ± 0.8
47 | TGTAAATAATATAATAGTACGCATATTTTTATTGAA [XGTACX_site284] | 7.87 ± 0.17
48 | ATATATAAATAAATAGTGCATTTTAATATTTAACGT | 10 ± 0.18
49 | AAAATTAAAAATAACACACACATATTTATATTTATA [CACACA_site7329] | 7.59 ± 0.4
50 | AGTAATAGTTTGTGCACACTCAAGTATATCATATAT [CACACA_site4034] | 10.9 ± 0.24
51 | AAAAAAAAAAAAAAAGTGCACTGAAAATATATTGAA [GTGCAC_site9395] | 11 ± 0.2
52 | TTTATTCAAGGAATAGTGCATAATAATAAGTATTAT | 11.2 ± 0.62
53 | AACATTTTAAATTATACACACATTTTGAATATATAT [CACACA_site3470] | 7.78 ± 0.53
54 | AATCATTTATTGATGGTGCAATATACCATCTAATGA [GTGCAC_site9440] | 11.4 ± 0.76
55 | TTTTTATTTTCATATGTGCACTTATATATATATATA | 10.82 ± 0.099
56 | ATAAAATATAAAAACGCACACAATTATAAGGGTGTA [CACACA_site177] | 7.95 ± 0.35
57 | ATGTTACACCGACACACACACATAAAAAAACAAAAA [CACACA_site5750] | 8.15 ± 0.34
58 | ATTATTTTATAATTCACACATAAATAAAAAAAAAAT [CACACA_site5290] | 7.76 ± 0.32
59 | CCAGGAAAAATTTATTGTACATATATTTTTATGCTC [XGTACX_site7154] | 7.68 ± 0.53
60 | ATAATAAAAAAAAATGCACACATATATATATATATA [CACACA_site8766] | 9.59 ± 0.47
61 | AGAAACCTTGTTAGTTAGCATATATATATATATATA [CACACA_negctrl_site372] | 9.46 ± 0.46
62 | TCCTTTATTTTTAAAGTGCATATACATGTACATTAT [GTGCAC_site9445] | 9.675 ± 0.078
